Measured values taken from PubChem BioAssay AID624167 (Sanford-Burnham Center for Chemical Genomics, 2012).

assay: inhibition of PEG-3 promoter-driven reporter – cell-based, HeLa, luciferase, CREF/GAPDH counter-screen panel, dose response (AID 624167); conditions: CREF/GAPDH counter-screens; run 2, dose range 1, at 100 µM (top of the series)

Structure (SMILES)	inhibition [%]
CS(=O)(=O)c1ccc(-c2cn3cc(C(=O)O)ccc3n2)cc1	78.3
O=C(O)c1ccc(N/N=C/c2ccc3nccnc3c2)cc1	99.2
CCOc1cccc(/C=N/NC(=S)Nc2cc(S(=O)(=O)N3CCOCC3)ccc2N2CCOCC2)c1O	-7.85
CCCCCCCNC(=O)C1(CC2CC(c3cccc(Br)c3)=NO2)CCNCC1 (stereo not drawn)	99.3
CCSc1nc2ccccc2n1C(=O)/C=C\c1ccc(OC)c(OC)c1	81.2
COc1ccccc1Nc1nc(-c2sc(NC(=O)c3ccco3)nc2C)cs1	19.4
CS(=O)(=O)Nc1cccc(NC(=O)C2Cc3c(-c4cccc(F)c4)ccnc3O2)c1 (stereo not drawn)	73.6
COc1ccc(C(NC(=O)C(C)C)c2ccc3cccnc3c2O)cc1 (stereo not drawn)	40.9
CN(C)c1c([N+](=O)[O-])cc(N2C(=O)C=CC2=O)cc1[N+](=O)[O-]	98.5
OCCCNc1nccc(-c2cc(Nc3cccc(Cl)c3)ncn2)n1	51.4
COc1cc(CNCCCN2CCOCC2)cc(Br)c1OCc1ccc(Cl)cc1	90.7
Cc1cc(C)c(C)c(S(=O)(=O)N2CCN(C(=O)c3cc(=O)[nH]c4ccccc34)CC2)c1C	80.6
CCC(c1ccc(O)c(O)c1)C(CC)c1ccc(O)c(O)c1 (stereo not drawn)	99.5
CCc1ccc(/C=C2\SC(=S)N(CCCC(=O)Nc3cc(C)on3)C2=O)cc1	84.8
CS(=O)(=O)c1ccc(-c2sc3ccccc3c2C#CCCO)cc1	81.8
Cc1ccc(/C=C2\SC(=S)N(CCCC(=O)NNC(=O)c3ccccc3O)C2=O)cc1	69.2
CN(O)C(=S)c1ccccc1	14.9

Structure (SMILES)	inhibition [%]
Cc1ccc(NC(=S)NC(=O)c2ccc(F)cc2)cc1S(=O)(=O)Nc1ccccc1Cl	55.6
C=CCn1c(C)cc(C(=O)COc2ccc(C)nc2[N+](=O)[O-])c1C	51.8
CCCCC(=O)NC(c1ccc(OC)cc1)c1ccc2cccnc2c1O (stereo not drawn)	20.5
COc1ccc(-n2cc(-c3ccccc3)c3c(N4CCOCC4)ncnc32)cc1	91.3
CCCC(=O)NC(c1ccc(OC)cc1)c1ccc2cccnc2c1O (stereo not drawn)	69
CC(C)CCCCCCCCCCCCC(=O)NCC(=O)NC1C(O)C(O)C(Nc2ncnc3nc[nH]c23)OC1C(O)CO (stereo not drawn)	98.2
COc1cccc(OC)c1C(=O)Nc1cc(C)nn1-c1nc2ccccc2[nH]1	54.4
Cc1ccc(OCC(=O)c2cc(C)n(Cc3ccco3)c2C)c([N+](=O)[O-])n1	66.6
O=C(N/N=C/c1sc(N2CCOCC2)nc1-c1ccccc1)c1cccc(S(=O)(=O)N2CCCC2)c1	42.2
C=CCn1c(COc2ccccc2)nnc1SC(C)C(=O)N/N=C/c1cc(Cl)ccc1O (stereo not drawn)	59.9
CC(=O)c1cccc(-c2ccnc3c2CC(C(=O)Nc2cccc(NS(C)(=O)=O)c2)O3)c1 (stereo not drawn)	52
C/C(=N\NC(=O)c1cc(C2CC2)nc2ccccc12)c1ccc(O)cc1O	-6.29
CC1CC(C)C(=O)C(C(CC2CC(=O)NC(=O)C2)OC(=O)CC(=O)c2ccccc2)C1 (stereo not drawn)	90.5
O=C(Nc1ccccc1C(=O)Nc1nnc(C(F)(F)F)s1)c1ccccc1	60.9
CCCC(=O)NC(c1ccc(C)cc1)c1ccc2cccnc2c1O (stereo not drawn)	57.9
CC(=O)NC(c1ccc(Cl)cc1)c1ccc2cccnc2c1O (stereo not drawn)	64.1
